Values joined by “and” are separate entries in the source; they are usually repeats but may differ in a detail not shown here. Identical values can stand only once. Hit rate of the full screen: of about 5,500 compounds, about 2,000 (36%) were called active. Inconclusive results (about 18%) are left out. Rule as the data show it: active = normalized growth mostly below about 0.91 (no sharp cut-off); inconclusive = no clear call, values can overlap the other calls; inactive = mostly above about 0.92. The list shows a part of the results.
Test: chemical genetic growth profiling, strain panel (AID 1159580);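 also: tested at 20 µM; growth read once vehicle control cultures reached saturation at 30 °C; 1 = growth at the plate median or of vehicle wells; lower values mean less growth of the strain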
Details: growth OD

Measured: normalized growth

O=C1OC(=O)C2C3CCC(O3)C12 (stereo not given)
inactive: S. cerevisiae deletion strains, locus YKL009W, strain mrt4, hits give low values 0.895 | S. cerevisiae deletion strains, locus YKL068W, hits give low values 1 | S. cerevisiae deletion strains, locus YKL085W, strain MDH1 (second series), hits give low values 1.01 | S. cerevisiae deletion strains, locus YKL085W, strain MDH1, hits give low values 1.01 | S. cerevisiae deletion strains, locus YKL160W, strain elf1, hits give low values 1.04 | S. cerevisiae deletion strains, locus YKL190W, strain CNB1, hits give low values 0.991 | S. cerevisiae deletion strains, locus YKR001C, strain vps1, hits give low values 0.95 | S. cerevisiae deletion strains, locus YKR026C, strain gcn3, hits give low values 1 | S. cerevisiae deletion strains, locus YKR091W, strain srl3, hits give low values 1.01 | S. cerevisiae deletion strains, locus YLL001W, strain dnm1, hits give low values 0.995 | S. cerevisiae deletion strains, locus YLL026W, hits give low values 1 | S. cerevisiae deletion strains, locus YLL041C, strain sdh2, hits give low values 1.02 | S. cerevisiae deletion strains, locus YLR027C, strain aat2, hits give low values 0.994 | S. cerevisiae deletion strains, locus YLR039C, strain RIC1, hits give low values 1.06 | S. cerevisiae deletion strains, locus YLR058C, strain SHM2, hits give low values 1.01 | S. cerevisiae deletion strains, locus YLR102C, strain apc9, hits give low values 0.972 | S. cerevisiae deletion strains, locus YLR221C, strain rsa3, hits give low values 0.983 | S. cerevisiae deletion strains, locus YLR258W, strain gsy2, hits give low values 1.02 | S. cerevisiae deletion strains, locus YLR262C, strain YPT6 (second series), hits give low values 1.06 | S. cerevisiae deletion strains, locus YLR262C, strain YPT6, hits give low values 1.06 | S. cerevisiae deletion strains, locus YLR268W, strain sec22, hits give low values 0.979 | S. cerevisiae deletion strains, locus YLR320W, strain mms22, hits give low values 1 | S. cerevisiae deletion strains, locus YLR330W, strain CHS5, hits give low values 1 | S. cerevisiae deletion strains, locus YLR342W, strain FKS1 (second series), hits give low values 1.02 | S. cerevisiae deletion strains, locus YLR342W, strain FKS1, hits give low values 1.03 | S. cerevisiae deletion strains, locus YLR357W, strain rsc2, hits give low values 1.01 | S. cerevisiae deletion strains, locus YLR370C, strain arc18, hits give low values 0.999 | S. cerevisiae deletion strains, locus YLR371W, strain rom2, hits give low values 0.959 | S. cerevisiae deletion strains, locus YLR384C, strain iki3, hits give low values 1.01 | S. cerevisiae deletion strains, locus YLR418C, strain cdc73, hits give low values 0.928 | S. cerevisiae deletion strains, locus YML016C, strain PPZ1, hits give low values 1.01 | S. cerevisiae deletion strains, locus YML032C, strain rad52, hits give low values 0.968 | S. cerevisiae deletion strains, locus YML120C, strain ndi1, hits give low values 0.998 | S. cerevisiae deletion strains, locus YML124C, strain tub3, hits give low values 0.986 | S. cerevisiae deletion strains, locus YMR058W, strain fet3, hits give low values 1 | S. cerevisiae deletion strains, locus YMR078C, strain ctf18, hits give low values 0.963 | S. cerevisiae deletion strains, locus YMR125W, strain sto1, hits give low values 1.01 | S. cerevisiae deletion strains, locus YMR129W, hits give low values 1 | S. cerevisiae deletion strains, locus YMR205C, strain PFK2, hits give low values 1.03 | S. cerevisiae deletion strains, locus YMR223W, strain ubp8, hits give low values 0.989 | S. cerevisiae deletion strains, locus YMR231W, strain pep5, hits give low values 0.988 | S. cerevisiae deletion strains, locus YMR263W, strain SAP30, hits give low values 1.03 | S. cerevisiae deletion strains, locus YMR307W, strain GAS1, hits give low values 1.02 | S. cerevisiae deletion strains, locus YNL067W, strain RPL9B, hits give low values 1.01 | S. cerevisiae deletion strains, locus YNL071W, strain lat1, hits give low values 1 | S. cerevisiae deletion strains, locus YNL128W, strain TEP1, hits give low values 1.01 | S. cerevisiae deletion strains, locus YNL153C, strain GIM3, hits give low values 1.01 | S. cerevisiae deletion strains, locus YNL175C, strain NOP13, hits give low values 1.02 | S. cerevisiae deletion strains, locus YNL183C, strain NPR1, hits give low values 0.887 | S. cerevisiae deletion strains, locus YNL197C, strain WHI3, hits give low values 1.01 | S. cerevisiae deletion strains, locus YNL209W, strain ssb2, hits give low values 0.994 | S. cerevisiae deletion strains, locus YNL224C, strain SQS1, hits give low values 1.01 | S. cerevisiae deletion strains, locus YNL233W, strain BNI4, hits give low values 1.02 | S. cerevisiae deletion strains, locus YNL248C, strain rpa49, hits give low values 1.05 | S. cerevisiae deletion strains, locus YNL250W, strain rad50, hits give low values 0.93 | S. cerevisiae deletion strains, locus YNL271C, strain bni1, hits give low values 0.967 | S. cerevisiae deletion strains, locus YNL307C, strain MCK1, hits give low values 0.977 | S. cerevisiae deletion strains, locus YNL322C, strain KRE1 (second series), hits give low values 1.01 | S. cerevisiae deletion strains, locus YNL322C, strain KRE1, hits give low values 1.02 | S. cerevisiae deletion strains, locus YNR049C, strain mso1, hits give low values 1.01 | S. cerevisiae deletion strains, locus YNR052C, strain pop2, hits give low values 0.983 | S. cerevisiae deletion strains, locus YOL006C, strain TOP1, hits give low values 1.03 | S. cerevisiae deletion strains, locus YOL012C, strain htz1 0.735 | S. cerevisiae deletion strains, locus YOL147C, strain pex11, hits give low values 0.973 | S. cerevisiae deletion strains, locus YOR001W, strain rrp6, hits give low values 0.964 | S. cerevisiae deletion strains, locus YOR061W, strain CKA2, hits give low values 1.01 | S. cerevisiae deletion strains, locus YOR069W, strain VPS5, hits give low values 1.02 | S. cerevisiae deletion strains, locus YOR070C, strain gyp1, hits give low values 1.02 | S. cerevisiae deletion strains, locus YOR080W, strain dia2, hits give low values 1.01 | S. cerevisiae deletion strains, locus YOR083W, strain WHI5 (second series), hits give low values 1.01 | S. cerevisiae deletion strains, locus YOR083W, strain WHI5, hits give low values 1.04 | S. cerevisiae deletion strains, locus YOR106W, strain vam3, hits give low values 1.05 | S. cerevisiae deletion strains, locus YOR136W, strain idh2, hits give low values 0.964 | S. cerevisiae deletion strains, locus YOR144C, strain elg1, hits give low values 0.982 | S. cerevisiae deletion strains, locus YOR184W, strain ser1, hits give low values 0.979 | S. cerevisiae deletion strains, locus YOR231W, strain MKK1, hits give low values 0.89 | S. cerevisiae deletion strains, locus YOR265W, strain rbl2, hits give low values 1.01 | S. cerevisiae deletion strains, locus YOR270C, strain vph1, hits give low values 1.03 | S. cerevisiae deletion strains, locus YOR290C, strain snf2, hits give low values 1.05 | S. cerevisiae deletion strains, locus YOR316C, strain cot1, hits give low values 0.979 | S. cerevisiae deletion strains, locus YPL051W, strain arl3, hits give low values 1.03 | S. cerevisiae deletion strains, locus YPL055C, strain LGE1, hits give low values 0.959 and 1.03 | S. cerevisiae deletion strains, locus YPL078C, strain atp4, hits give low values 1.06 | S. cerevisiae deletion strains, locus YPL106C, strain sse1, hits give low values 1.04 | S. cerevisiae deletion strains, locus YPL240C, strain hsp82, hits give low values 1 | S. cerevisiae deletion strains, locus YPL241C, strain CIN2, hits give low values 1.01 | S. cerevisiae deletion strains, locus YPL256C, strain CLN2, hits give low values 0.926 | S. cerevisiae deletion strains, locus YPR119W, strain clb2, hits give low values 0.968 | S. cerevisiae deletion strains, locus YPR141C, strain kar3, hits give low values 0.957 | S. cerevisiae deletion strains, locus YPR163C, strain tif3, hits give low values 0.96 | S. cerevisiae deletion strains, locus YPR167C, strain met16, hits give low values 0.977 | S. cerevisiae deletion strains, strain wtn01, hits give low values 0.983 | S. cerevisiae strains, strain wild type, hits give low values 1.01
active: S. cerevisiae deletion strains, locus YLR113W, strain HOG1, hits give low values 0.843 | S. cerevisiae deletion strains, locus YNL298W, strain CLA4, hits give low values 0.901
